According to PubChem BioAssay AID1851 (National Center for Advancing Translational Sciences (NCATS), 2009):
The campaign covered roughly 16,000 compounds. About 2,600 (16%) were called active. Roughly 20% stayed inconclusive and do not appear here. Calls follow the shape of the dose curve; as a rule, active = well fitted curve in the direction sought with a large enough effect; inconclusive = small, poorly fitted or top-dose-only effect, or effect the other way; inactive = no such curve, though single readings can be large or run the other way. These entries were drawn from the full list. More than one record can exist for a structure, and the calls need not agree.

target: Cytochrome P450 2D6 (Homo sapiens) (UniProt P10635); assay: Cytochrome panel assay with activity outcomes; conditions: recombinant CYP, pro-luciferin dealkylation, luminescence, p450-cyp2d6; series mostly up to 57.1 µM
% is scaled to controls: 0 for no effect and ±100 for the full control effect.

Chain of Cytochrome P450 2D6 (Homo sapiens) (P10635 whole entry, looked up): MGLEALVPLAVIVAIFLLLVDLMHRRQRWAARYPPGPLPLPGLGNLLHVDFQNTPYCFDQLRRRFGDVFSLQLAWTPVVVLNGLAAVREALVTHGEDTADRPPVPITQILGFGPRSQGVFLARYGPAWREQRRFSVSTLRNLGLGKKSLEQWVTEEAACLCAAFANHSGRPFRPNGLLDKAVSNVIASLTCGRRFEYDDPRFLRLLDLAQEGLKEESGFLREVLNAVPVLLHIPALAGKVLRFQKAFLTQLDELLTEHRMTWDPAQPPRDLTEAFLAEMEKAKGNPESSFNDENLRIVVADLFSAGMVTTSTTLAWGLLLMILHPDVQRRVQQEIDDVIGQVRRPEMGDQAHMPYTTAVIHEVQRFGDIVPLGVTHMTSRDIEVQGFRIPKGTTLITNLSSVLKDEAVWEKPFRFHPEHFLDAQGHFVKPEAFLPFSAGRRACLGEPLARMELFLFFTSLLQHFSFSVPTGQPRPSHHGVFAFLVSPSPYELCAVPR

AC50, 15.8 µM (active) and inactive:
Cc1ccc(OC[C@H](O)[C@H](C)NC(C)C)c2c1CCC2

AC50, active:
OC(CNCc1ccc(F)cc1)(c1ccc(F)cc1)c1ccc(F)cc1 0.794 µM
NNC(=O)CCc1ccc2ccc3ccccc3c2c1 1.58 µM
COc1ccc(C(=O)OC(C)CN2CCN(C)CC2)cc1OC (centres undefined) 3.55 µM
c1ccc(CNc2ncncc2-c2ccoc2)cc1 20 µM

AC50, inactive:
c1ccc2c(NC3CC3)nc(-c3ccoc3)nc2c1
Oc1ccc([C@@H]2CNCc3sccc32)cc1O
CC(C)(C)C(=O)N(CCN(C(=O)C(C)(C)C)c1ccccc1)c1ccccc1
CCN(C(=O)COc1cc(=O)n(C)c2ccccc12)c1cccc(Cl)c1
O=C1CCCCC(=O)c2ccccc2N1
COc1ccc(N2C(=O)NC(NC(=O)c3ccncc3)(C(F)(F)F)C2=O)cc1 (centres undefined)
COc1ccc(-n2c(CNC(=O)c3ccc(S(=O)(=O)N4CCCC4)cc3)n[nH]c2=S)cc1
CCOC(=O)CSc1n[nH]c(NC(=O)c2cccc(C)c2)n1
Cc1cccc(CNc2cc(-c3ccc(N(C)C)cc3)ncn2)c1
O=C(Nc1cccc(NC(=O)N2CCN(c3ccccc3)CC2)c1)N1CCN(c2ccccc2)CC1
CC1CCCC(NC(=O)C2CCN(S(=O)(=O)N3CCOCC3)CC2)C1C (centres undefined)
O=C(CNC(=O)c1ccccn1)N/N=C/c1ccccc1
Cc1ccccc1OC/C(O)=C(\C#N)c1nc2ccccc2[nH]1
O=C(CSc1nc2ccccc2c(=O)n1CCCC(=O)N1CCCC1)NCc1ccco1
Cc1cc2c(cc1S(N)(=O)=O)S(=O)(=O)CCC2
COc1ccc(C(=O)N2CCC3(CCN(Cc4cc(C(F)(F)F)cc(C(F)(F)F)c4)CC3)CC2)cc1
Cc1cccc(Oc2coc3cc(OC(=O)c4cc5ccccc5oc4=O)ccc3c2=O)c1
CCCC1S/C(=N/N=C/c2ccc(OC)cc2)N(Cc2ccc(OC)cc2)C1=O (centres undefined)
Cc1ccc(C)c(CN2C(=O)C3CCCN3c3ccc(C#N)cc32)c1 (centres undefined)
CC[C@@H]1OC(=O)[C@H](C)[C@H](O[C@@H]2C[C@](C)(OC)[C@H](O)[C@H](C)O2)[C@H](C)[C@H](O[C@@H]2O[C@@H](C)C[C@@H](N(C)C)[C@@H]2O)[C@](C)(O)C[C@H](C)C(=O)[C@H](C)[C@H](O)[C@]1(C)O
Cc1ccc(/C=C/C(=O)NC(=S)Nc2ccccc2C(=O)NC2CCCCC2)cc1
CS(=O)(=O)N1CCC2(CC1)CN(c1ncccn1)C2

activity, negative = inhibition, inactive:
CC(C)(CO[C@H]1C[C@H]2CC[C@@]1(C)C2(C)C)[N+](=O)[O-] 11.9% [at 11.4 µM]
COc1ccc(O[C@H]2C=C[C@@H](c3ccccc3)O[C@H]2CO/N=C\C[C@@H]2C=C[C@H](OC(C)=O)[C@H](COC(C)=O)O2)cc1 -5.75% [at 11.4 µM]
